Compound activity (PubChem)
Compounds with a hit are over-represented: about 11% of the library has one in this group of screens.
Pf growth 96h = Primary qHTS for delayed death inhibitors of the malarial parasite plastid, 96 hour incubation. P. falciparum luciferase reporter growth, 96 h. Potency, µM (top dose mostly 28.7 µM), without a hit: at the top dose activity change, negative = inhibition, actives largely listed as inhibitors. 320,000 tested, 6.9% active. AID 504834, 2011; also: % is scaled to controls: 0 for no effect and ±100 for the full control effect
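Compounds incubated with erythrocytes infected by luciferase-expressing P. falciparum (2% hematocrit, 0.05% parasitemia final) for 96 hours, 37 C in 5% CO2. Growth inhibition scored as decreased luciferase luminescence.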
HCV inh = qHTS Assay for Inhibitors of Hepatitis C Virus (HCV); Huh7.5.1 HCVcc-Cre infection, luciferase reporter, 44 h; Potency, µM (top dose mostly 41.8 µM), inactives show top-dose activity change, negative = inhibition, most hits filed as inhibitors; 340,000 tested, 3.4% active; also: % is scaled to controls: 0 for no effect and ±100 for the full control effect
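A cell-based infection assay in which seeded cells (1,000 per well) receive test compound after 4 h, are inoculated with HCVcc-Cre at approximately 0.5 moi, and are incubated 44 h before luminescence detection.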
AmpC inh detg = qHTS Inhibitors of AmpC Beta-Lactamase (assay with detergent) | P00811 | AmpC hydrolysis of nitrocefin, absorbance 480 nm, 0.01% Triton | Potency, µM (series often up to 114 µM), for the others: top-dose activity change, negative = inhibition, most hits filed as inhibitors | 370,000 tested, 0.041% active | AID 485294, 2010;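 also: 0% = no-compound wells and -100% = no-enzyme wells; nearly all actives have a fitted effect of over 25% in size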
Target sequence (P00811 whole entry, looked up): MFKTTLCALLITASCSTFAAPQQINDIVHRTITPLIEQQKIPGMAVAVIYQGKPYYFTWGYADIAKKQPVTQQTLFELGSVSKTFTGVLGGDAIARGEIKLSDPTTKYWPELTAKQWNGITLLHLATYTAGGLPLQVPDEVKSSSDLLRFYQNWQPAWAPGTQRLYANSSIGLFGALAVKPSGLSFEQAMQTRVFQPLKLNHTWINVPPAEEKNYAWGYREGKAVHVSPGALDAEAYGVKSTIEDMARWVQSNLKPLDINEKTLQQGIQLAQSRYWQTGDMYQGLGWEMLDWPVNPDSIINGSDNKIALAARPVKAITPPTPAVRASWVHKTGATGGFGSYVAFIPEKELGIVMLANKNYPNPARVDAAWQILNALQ
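20 mM phosphate pH 7.0 + 0.01% (detergent screen) or 0.0001% Triton X-100; 5.3 nM AmpC reagent; cpd preinc 15 min RT; nitrocefin (800 uM stock) to start; A480 q20 s × 4 min; Activity was normalised to no-enzyme and no-compound control wells.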
Pf growth 48h = Primary qHTS for delayed death inhibitors of the malarial parasite plastid, 48 hour incubation; P. falciparum luciferase growth in erythrocytes, 48 h; Potency, µM (titrated, usually from 28.7 µM), for the others: top-dose activity change, negative = inhibition, most hits filed as inhibitors; 310,000 tested, 5.9% active; AID 504832, 2011; also: % is scaled to controls: 0 for no effect and ±100 for the full control effect
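Luciferase-expressing P. falciparum in infected erythrocytes (2% hematocrit, 0.1% parasitemia final) in RPMI 1640/0.5% Albumax were exposed to compound for 48 hours at 37 C, 5% CO2; growth read as luminescence.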
AMA1-RON2 inh = qHTS for Inhibitors of AMA1-RON; Towards Development of Antimalarial Drug Lead: Primary Screen. Plasmodium falciparum AMA1 (3D7) - RON2 peptide interaction. AlphaScreen AMA1-biotinylated RON2 peptide binding. Potency, µM (top dose mostly 58.2 µM), without a hit: at the highest dose activity change, negative = inhibition, actives largely listed as inhibitors. 360,000 tested, 0.2% active. AID 720542, 2013;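 also: 0% = vehicle wells and -100% = peptide control; nearly all actives have a fitted effect of over 45% in size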
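AMA1 (3D7) with his tag at 25 nM final met compounds first, then biotinylated RON2 peptide at 25 nM; detection used donor plus acceptor beads, 10 µg/mL apiece, read by AlphaScreen after 30 min at room temperature.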
AmpC inh no detg = qHTS Inhibitors of AmpC Beta-Lactamase (assay without detergent); AmpC nitrocefin hydrolysis, absorbance 480 nm, 0.0001% Triton; P00811; 330,000 tested, 0.52% active; AID 485341, 2010; Potency, µM (doses to about 57.1 µM), for the others: at the top dose activity change, negative = inhibition, usual class: inhibitors;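 also: plate controls were no compound for no effect and no enzyme for full effect; nearly all actives have a fitted effect of over 20% in size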
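20 mM phosphate pH 7.0 + 0.01% (detergent screen) or 0.0001% Triton X-100; 5.3 nM AmpC reagent; cpd preinc 15 min RT; nitrocefin (800 uM stock) to start; A480 q20 s × 4 min; Activity was normalised to no-enzyme and no-compound control wells.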
HCV inh confirm = qHTS Assay for Inhibitors of Hepatitis C Virus (HCV): Confirmation Assay for Cherry-picked Compounds | shares compounds with HCV inh | HCVcc-Cre infectious virus cell assay, luciferase, inhibition | Potency, µM (series often up to 41.8 µM), for the others: top-dose activity, negative = inhibition, hits mostly inhibitors | 640 tested, 78% active | AID 720575, 2013; also: nearly all actives have a fitted effect of over 80% in size
HCV host tox = qHTS Assay for Inhibitors of Hepatitis C Virus (HCV): Cytotoxicity Counterscreen for Cherry-picked Compounds | Potency, µM (titrated, usually from 41.8 µM), for inactives: at the highest dose activity change, negative = cytotoxicity, most hits filed as inhibitors | 640 tested, 22% active | HCV host cell line cytotoxicity counterscreen | shares compounds with HCV inh;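 also: 44 h compound exposure; % is scaled to controls: 0 for no effect and ±100 for the full control effect; nearly all actives have a fitted effect of over 55% in size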
Starred values were filed as active, the others as inactive; ? = inconclusive; · = no result given. Calls follow the shape of the dose curve; as a rule, active = well fitted curve in the direction sought with a large enough effect; inconclusive = small, poorly fitted or top-dose-only effect, or another doubt; inactive = no such curve, though single readings can be large; an effect the other way counts as inactive or inconclusive. Potency is read from the fitted curve at half-maximal effect.

SMILES	Pf growth 96h	HCV inh	AmpC inh detg	Pf growth 48h	AMA1-RON2 inh	AmpC inh no detg	HCV inh confirm	HCV host tox
CC(=O)N(C1CC(C)C(C#N)(C#N)C1(C#N)C#N)N(C)C (stereo not drawn)	9%	6.3µM*	3%	0%	5%	-2%	-24%	25%
O=C(N/N=C1\CCCc2c1[nH]c1ccc(Cl)cc21)c1ccncc1	5%	3.2µM*	-10%	47%	70%	-18%	8.9µM*	?
CNC(=S)N(Cc1ccc(OC)cc1)C1CC(=O)N(c2ccc(OC)cc2)C1=O (stereo not drawn)	?	?	-8%	-22%	?	2%	·	·
C=CCc1ccc(OCCOc2cccc3ccc(C)nc23)c(OC)c1	?	8.9µM*	9%	?	-27%	125%	13µM*	24%
O=C(Nc1nc(-c2ccc(Cl)s2)cs1)c1ccncc1	10µM*	?	1%	-12%	6%	-16%	6.3µM*	?
O=C(Cn1c(=O)nc(-c2ccccc2)c2ccccc21)NCCCc1ccccc1	·	·	15%	·	·	·	·	·
CCCCNc1nc2c(c(=O)n(Cc3ccc(Cl)c(Cl)c3)c(=O)n2C)n1C	·	·	6%	·	·	·	·	·
COC(=O)C1=C(C)NC(=O)NC1c1ccc2c(c1)OCO2 (stereo not drawn)	?	12%	-1%	25%	-1%	-3%	·	·
CCc1ccc2[nH]c(=O)c(CN(Cc3ccccc3OC)Cc3nnnn3Cc3ccco3)cc2c1	?	8.9µM*	?	4.7µM*	-10%	0%	25µM*	44%
O=C(Nc1ccc(CN2CCS(=O)(=O)CC2)cc1)c1ccc(C(F)(F)F)cc1	?	5.6µM*	1%	?	-1%	29%	5µM*	13µM*
Cc1ccc(S(=O)(=O)c2cn(Cc3ccccc3)c3cc(N4CCOCC4)c(F)cc3c2=O)cc1	·	·	-1%	·	·	·	·	·
CCN(C(=O)CSc1nc2ccccc2n1Cc1ccccc1C#N)c1ccccc1	·	·	14%	·	·	·	·	·
CC(=O)Nc1c(C)nn(-c2ccccc2)c1N1CCC(C(=O)Nc2ccc(Cl)cc2C)CC1	·	·	-5%	·	·	·	·	·
c1ccc2c(c1)[nH]c1c(N3CCCC3)ncnc12	2.6µM*	8.9µM*	13%	?	-1%	-25%	7µM*	16µM*
CC(C)Cn1c([N+](=O)[O-])nc2c1c(=O)[nH]c(=O)n2C	?	?	-1%	?	2%	2%	·	·
COc1ccc(-c2cc(C)no2)cc1S(=O)(=O)N1CCN(c2ccc([N+](=O)[O-])cc2)CC1	?	4µM*	-10%	?	-8%	-31%	8.9µM*	25µM*
Cc1nc2c(C)cccc2c(SC(=N)N)c1CC=C(Cl)Cl	-1%	1%	6%	-1%	?	-35%	·	·
O=C(N/N=C/c1ccc[nH]1)c1ccc(Cl)cc1	-5%	5µM*	-11%	54%	46%	-29%	14µM*	14µM*
COc1cc(C(=O)Nc2cccc(NC(=O)c3cccs3)c2)cc(OC)c1OC	40%	?	-10%	?	-10%	-50%	13µM*	72%
